# A selection: hits, their analogues and other compounds. The true share with any hit is near 9.4%.
# ELG1 repair inh – qHTS screen for small molecules that inhibit ELG1-dependent DNA repair in human embryonic kidney (HEK293T) cells expressing luciferase-tagged ELG1. HEK293T ELG1-luciferase reporter, luminescence, 16 h; DNA damage induced by 5-fluorouridine. Potency, µM (titrated, usually from 46.1 µM), without a hit: at the highest dose activity change, negative = inhibition, most hits filed as inhibitors. 330,000 tested, 2.3% active; note: % is set by controls: 0 for no effect and ±100 for the full control effect; nearly all actives have a fitted effect of over 55% in size
#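 Quantitative HTS, concentration-response format. 2,000 cells/well co-treated with 5-fluorouridine and compound, 16 hr in 5% CO2 at 37 °C; ONE-Glo luminescence read after 30 min.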
# NPC1 promoter act – qHTS Assay for NPC1 Promoter Activators | Huh7 NPC1 promoter luciferase reporter, 24 h | 320,000 tested, 2.4% active | AID 485313, 2010 | Potency, µM (titrated, usually from 9.22 µM), for inactives: at the top dose activation, usual class: activators; note: % of control where 0% means no effect; nearly all actives have a fitted effect of over 60% in size
#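 Huh7 reporter cells (NPC1 promoter driving luciferase) are dosed with compound for 24 h at 37 °C, 5% CO2; luciferase detection reagent is then added and luminescence measured after 10 min at ambient temperature.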
# FLuc counter – qHTS profiling assay for firefly luciferase inhibitor/activator using purifed enzyme and Km concentrations of substrates (counterscreen for miR-21 project); Luciferin 4-monooxygenase (Photinus pyralis), P08659; purified FLuc, Km substrates, luminescence inhibition; Potency, µM (series often up to 57.5 µM), inactives show top-dose activity change, negative = inhibition, most hits filed as inhibitors; 360,000 tested, 6.9% active; AID 588342, 2011;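 note: plate controls were vehicle for no effect and reference inhibitor for full effect; nearly all actives have a fitted effect of over 55% in size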
# Target sequence (P08659 whole entry, looked up): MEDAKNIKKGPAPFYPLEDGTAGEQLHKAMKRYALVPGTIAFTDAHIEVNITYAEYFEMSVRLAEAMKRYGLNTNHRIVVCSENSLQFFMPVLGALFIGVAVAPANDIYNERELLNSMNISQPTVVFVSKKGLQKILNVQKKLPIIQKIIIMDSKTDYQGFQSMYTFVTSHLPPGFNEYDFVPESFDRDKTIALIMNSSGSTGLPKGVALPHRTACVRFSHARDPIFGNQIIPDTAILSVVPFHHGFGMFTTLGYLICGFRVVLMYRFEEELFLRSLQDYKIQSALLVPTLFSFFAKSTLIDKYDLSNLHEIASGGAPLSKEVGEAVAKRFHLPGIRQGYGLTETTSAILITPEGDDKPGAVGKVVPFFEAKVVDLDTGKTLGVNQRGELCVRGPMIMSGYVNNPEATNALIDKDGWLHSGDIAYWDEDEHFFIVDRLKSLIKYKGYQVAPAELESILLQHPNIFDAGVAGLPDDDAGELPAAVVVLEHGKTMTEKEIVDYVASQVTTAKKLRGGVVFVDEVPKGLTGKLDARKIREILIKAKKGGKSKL
#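 Biochemical qHTS of compounds, final roughly 60 µM downward over six points, against 10 nM purified firefly luciferase using Km concentrations of substrates (10 uM D-luciferin, 10 uM ATP) in Tris acetate pH 7.5 buffer; luminescence output.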
# SMN2 splice enh – qHTS Assay for Enhancers of SMN2 Splice Variant Expression; HEK293 SMN2-luciferase splicing reporter, luminescence, 30-36 h; Potency, µM (series often up to 46.1 µM), for inactives: at the highest dose activity change, positive = activation, most hits filed as activators; 210,000 tested, 2.8% active; AID 1458, 2008; note: % of control where 0% means no effect; nearly all actives have a fitted effect of over 55% in size
#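 HEK293 cells carry an SMN2 […]–luciferase reporter in which exon 7 inclusion puts luciferase in frame. Cells were plated 10-12 h before compound addition, then incubated 30-36 h at 37C. ONE-Glo luminescence was read; sodium butyrate at 4.5 mM final served as control.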
# ELG1 genotoxic – qHTS screen for small molecules that induce genotoxicity in human embryonic kidney (HEK293T) cells expressing luciferase-tagged ELG1; HEK293T ELG1-luciferase reporter, luminescence, 16 h; Potency, µM (titrated, usually from 46 µM), inactives show top-dose activity change, positive = activation, actives largely listed as activators; 330,000 tested, 1.3% active; AID 504466, 2011; note: % of control where 0% means no effect; nearly all actives have a fitted effect of over 60% in size
#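 After overnight (16 hr) compound treatment at 37 °C, ELG1-luciferase HEK293T cells were lysed with ONE-Glo; luminescence quantified 30 min later at room temperature.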
# Rab9 promoter act – qHTS Assay for Rab9 Promoter Activators | Potency, µM (top dose mostly 9.22 µM), for the others: at the top dose activation, negative = inhibition, usual class: activators | 320,000 tested, 2.8% active | Huh7 Rab9 promoter-luciferase reporter, luminescence, 24 h; note: % of control where 0% means no effect; nearly all actives have a fitted effect of over 60% in size
#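 Cells were plated at 1500 per well in reduced-serum medium with 10% FBS and left 2 h. Compound in DMSO was then added for 24 h at 37 °C. Reporter signal was read by luminescence after 10 min with luciferase detection reagent.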
# Numbers without * were called inactive; ? = inconclusive; / = no result given; [ ] = another dose, or the depositor's remark. Calls come from the whole dose curve; as a rule, active = well fitted curve in the direction sought with a large enough effect; inconclusive = small, poorly fitted or top-dose-only effect, or another doubt; inactive = no such curve, though single readings can be large; an effect the other way counts as inactive or inconclusive. Potency is the fitted concentration of half-maximal effect.
SMILES,ELG1 repair inh,NPC1 promoter act,FLuc counter,SMN2 splice enh,ELG1 genotoxic,Rab9 promoter act
COc1cc(-c2c(C#N)c(N)nc(SCc3ccncc3)c2C#N)cc(OC)c1OC,11µM*,0%,0%,-15%,-6%,-7%
CCc1nn2c(-c3ccccc3OC)ccnc2c1-c1ccc(F)cc1,/,/,-13%,-8%,/,/
CCN1CCN(c2ncnc3c2cnn3-c2cc(Cl)ccc2C)CC1,/,/,-1%,/,/,/
CC(=O)N1c2ccc(Cl)cc2C2OCCC2C1c1ccco1 (stereo not drawn),-6%,1%,-1%,/,-1%,1%
Cc1ccc(Cl)cc1N1CCN(C(=O)CCCn2c(=O)[nH]c3ccc(Br)cc3c2=O)CC1,/,/,-11%,-9%,/,/
COc1ccc(/C=C/C(=O)c2ccc(C)c([N+](=O)[O-])c2)cc1O,?,1%,4.8µM*,2%,9%,-4%
CCOC(=O)c1c(C)c(-c2ccccc2)n(CC(=O)Nc2cc(C)ccc2OC)c1C,/,/,-5%,-2%,/,/
Cc1nc2ccccn2c1C(=O)Nc1ccc(Cl)cc1,?,?,24µM*,88%,?,?
COc1cccc(C2=CC(c3ccc(OC)c(OC)c3OC)n3nnnc3N2)c1 (stereo not drawn),?,10%,-13%,/,22%,16%
CCOc1ccc(-c2cc(CCCC(=O)NCCc3ccccc3)no2)cc1,0%,10%,?,-30%,?,-2%
COC(=O)c1ccc(Nc2ncnc3c2cnn3-c2ccccc2)cc1,/,/,2%,/,/,/
Cc1cccc(NC(=O)c2c(O)c3ccccc3n(C)c2=O)c1,?,2.8µM*,?,/,?,2µM*
CCCCCOC(=O)NCC(O)c1ccccc1 (stereo not drawn),?,2.5µM*,13µM*,?,?,4.5µM*
COc1ccccc1NC(=O)C1=C(C)Nc2nnnn2C1c1cc(Br)c(O)c(OC)c1 (stereo not drawn),/,/,-3%,2%,/,/
COc1ccc(C(=O)Nc2nc3c(s2)CCc2cc(OC)ccc2-3)cc1,/,/,7.6µM*,-38%,/,/
O=C(Nc1ccc2nc(-c3cccnc3)[nH]c2c1)c1ccco1,11%,-3%,?,11%,-1%,-4%
CCCC(C)NC(=O)CN(Cc1ccco1)S(=O)(=O)c1ccccc1 (stereo not drawn),17%,-4%,3%,/,-1%,-4%
CC(=O)Nc1sc(/C(C#N)=C/c2ccc(Cl)c(Cl)c2)nc1-c1ccc(C)cc1,3%,0%,0%,-32%,-4%,-2%
Cc1ccccc1-c1noc(-c2ccccc2C(=O)O)n1,?,19%,19µM*,/,14%,17%
O=S(=O)(c1cccc(C(F)(F)F)c1)N1c2ccccc2-n2cccc2[C@H]1c1cccnc1,/,/,/,-42%[9.22 µM],/,/
O=[N+]([O-])c1ccccc1-c1ccc(C(=S)N2CCCC2)o1,?,?,21µM*,11µM*,-6%,2.8µM*
COc1cccc(-c2nc(CCl)cs2)c1OC,?,0%,17µM*,-11%,11%,4%
O=C(Oc1ccc(/C=N/NC(=O)c2ccccc2O)cc1)c1ccccc1,?,2%,?,-2%,?,-3%
Cc1cc2nc(-c3cccnc3SCC(=O)NC3CC3)[nH]c2cc1C,?,?,2.7µM*,16µM*,?,?
CC(C)(C)n1ncc2c(=O)n(CC(=O)Nc3ccccc3)cnc21,?,4%,-9%,-13%,6%,8%
SMILES,ELG1 repair inh,NPC1 promoter act,FLuc counter,SMN2 splice enh,ELG1 genotoxic,Rab9 promoter act
COc1cccc(CC(=O)N2CCc3nc(-c4ccccc4)c4c(c3C2)CO[C@@H](C)C4)c1,/,/,/,1%[9.22 µM],/,/
Cc1ccc(OCc2nc(-c3ccccc3)no2)c(C)c1,?,2.2µM*,3µM*,10µM*,3.2µM*,2.2µM*
COc1cccc2cc(C(=O)NCCC3=CCCCC3)c(=O)oc12,14%,-1%,?,13%,5%,3%
Cc1cc(NS(=O)(=O)c2ccc(NC(=O)COc3ccc(Br)cc3C)cc2)no1,/,/,21µM*,-11%,/,/
Cc1c(C(=O)O)[nH]c2c1C(=O)CC(c1ccc(C(C)(C)C)cc1)C2 (stereo not drawn),?,?,9.5µM*,/,?,?
CN(Cc1ccccc1)S(=O)(=O)c1ccc(NC(=O)c2cc(=O)c3ccccc3o2)cc1,/,/,4%,-7%,/,/
CCN(C)c1ccc(/C=N\n2nnnc2N)cc1,?,-11%,12µM*,11µM*,9.2µM*,25%
O=C(/C=C/c1ccco1)Nc1ccc2c(c1)OCCO2,?,2.2µM*,1.9µM*,8.9µM*,-5%,0.63µM*
O=C(O)c1[nH]c(=O)[nH]c(=O)c1CN1CCCCC1,/,/,/,8%[9.22 µM],/,/
CCCNC(=S)N1CCC(C(=O)c2ccc(F)cc2)CC1,-14%,2%,8%,/,-4%,-1%
CC(=O)Nc1ccc(NC(=O)/C=C/c2ccccc2)cc1,?,4%,?,7%,-6%,6%
CCc1ccc2[nH]c(=O)c(CN(CC3CCCO3)C(=S)NCc3ccco3)cc2c1 (stereo not drawn),18µM*,0%,-3%,/,-5%,1%
O=Nc1c2cc(-c3ccccc3)[nH]nc-2c2ccccc12,?,3.2µM*,0.43µM*,0.5µM*,?,?
Clc1ccc2nc(-c3ccc4c(c3)OCO4)cn2c1,?,0.32µM*,0.12µM*,/,?,0.13µM*
CC(=O)Nc1sc2c(c1C#N)CCC(C)C2 (stereo not drawn),?,10%,?,-4%,10%,11%
O=C1c2ccccc2-c2nc3ccccc3nc21,?,2.8µM*,15µM*,13µM*,4.5µM*,2.2µM*
CCN1C(=O)c2ccc(C(=O)Nc3nccs3)cc2C1=O,1%,0%,?,2%,0%,-3%
COc1ccc(NC(=O)c2oc3ccccc3c2NC(=O)C23CC4CC(CC(C4)C2)C3)c(OC)c1,/,/,-3%,-3%,/,/
Cc1onc(-c2c(F)cccc2Cl)c1C(=O)Nc1nc2ccccc2[nH]1,?,21%,-17%,28%,-8%,17%
